In PubChem BioAssay AID1159580 (chemical genetic matrix, 2015):
In all, about 5,500 compounds went through this assay and about 2,000 (36%) were called active. Not shown: some 18% with an inconclusive outcome. This is one part of the list. A number with no mark means an inactive call. No stated cut-off is given here; in the data, active means normalized growth mostly below about 0.91 (no sharp cut-off); inconclusive means no clear call, values can overlap the other calls; inactive means mostly above about 0.92.

Assay: chemical genetic growth profiling, strain panel (AID 1159580);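 further: tested at 20 µM; growth read once vehicle control cultures reached saturation at 30 °C; 1 = growth at the plate median or of vehicle wells; lower values mean less growth of the strain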
Conditions: growth OD
[1] = S. cerevisiae deletion strains, locus YDL101C, strain DUN1, active compounds read low
[2] = S. cerevisiae deletion strains, locus YHR030C, strain SLT2, active compounds read low
[3] = S. cerevisiae deletion strains, locus YBR229C, strain ROT2, active compounds read low
[4] = S. cerevisiae deletion strains, locus YDR150W, strain NUM1, active compounds read low
[5] = S. cerevisiae deletion strains, locus YEL061C, strain CIN8, active compounds read low
[6] = S. cerevisiae deletion strains, locus YHR087W, strain rtc3, active compounds read low
[7] = S. cerevisiae deletion strains, locus YJR043C, strain POL32, active compounds read low
[8] = S. cerevisiae deletion strains, locus YJR075W, strain HOC1, active compounds read low
[9] = S. cerevisiae deletion strains, locus YLR039C, strain RIC1, active compounds read low
[10] = S. cerevisiae deletion strains, locus YLR058C, strain SHM2 (second series), active compounds read low
[11] = S. cerevisiae deletion strains, locus YLR085C, strain ARP6, active compounds read low
[12] = S. cerevisiae deletion strains, locus YLR262C, strain YPT6, active compounds read low
[13] = S. cerevisiae deletion strains, locus YML094W, strain GIM5, active compounds read low
[14] = S. cerevisiae deletion strains, locus YMR219W, strain ESC1, active compounds read low
[15] = S. cerevisiae deletion strains, locus YMR263W, strain SAP30, active compounds read low
[16] = S. cerevisiae deletion strains, locus YMR307W, strain GAS1, active compounds read low
[17] = S. cerevisiae deletion strains, locus YNL153C, strain GIM3, active compounds read low
[18] = S. cerevisiae deletion strains, locus YNL298W, strain CLA4 (second series), active compounds read low
[19] = S. cerevisiae deletion strains, locus YNL322C, strain KRE1, active compounds read low
[20] = S. cerevisiae deletion strains, locus YNR030W, strain Alg12, active compounds read low
[21] = S. cerevisiae deletion strains, locus YPL055C, strain LGE1, active compounds read low
[22] = S. cerevisiae deletion strains, locus YPL241C, strain CIN2, active compounds read low
[23] = S. cerevisiae deletion strains, locus YPR135W, strain CTF4, active compounds read low
[24] = S. cerevisiae strains, strain wild type, active compounds read low

In the case of `CCCC1c2ccsc2CCN1C(=S)Nc1ccc(Cl)cc1Cl` (centres undefined), the normalized growth (S. cerevisiae deletion strains, locus YAR019C, strain CDC15, active compounds read low) is reported as 0.969, the normalized growth (S. cerevisiae deletion strains, locus YBL105C, strain PKC1, active compounds read low) is reported as 0.971 and the normalized growth (S. cerevisiae deletion strains, locus YBR135W, strain CKS1, active compounds read low) is reported as 0.983. It also gave a normalized growth (S. cerevisiae deletion strains, locus YBR136W, strain MEC1, active compounds read low) of 0.972, a normalized growth (S. cerevisiae deletion strains, locus YBR160W, strain CDC28, active compounds read low) of 0.984 and a normalized growth (S. cerevisiae deletion strains, locus YDL017W, strain CDC7, active compounds read low) of 0.973. The normalized growth (S. cerevisiae deletion strains, locus YDL028C, strain MPS1, active compounds read low) was 0.971, the normalized growth [1] was 0.984 and the normalized growth (S. cerevisiae deletion strains, locus YDL108W, strain KIN28, active compounds read low) was 0.987. It also gave a normalized growth (S. cerevisiae deletion strains, locus YDL132W, strain cdc53, active compounds read low) of 0.98, a normalized growth (S. cerevisiae deletion strains, locus YDL214C, strain PRR2, active compounds read low) of 0.984 and a normalized growth (S. cerevisiae deletion strains, locus YDR052C, strain DBF4, active compounds read low) of 0.981. For the same compound, the normalized growth (S. cerevisiae deletion strains, locus YDR054C, strain cdc34, active compounds read low) was 0.962, the normalized growth (S. cerevisiae deletion strains, locus YDR226W, strain ADK1, active compounds read low) was 0.968 and the normalized growth (S. cerevisiae deletion strains, locus YDR477W, strain SNF1, active compounds read low) was 0.974. It also gave a normalized growth (S. cerevisiae deletion strains, locus YER123W, strain YCK3, active compounds read low) of 0.952, a normalized growth (S. cerevisiae deletion strains, locus YER133W, strain GLC7, active compounds read low) of 0.968 and a normalized growth (S. cerevisiae deletion strains, locus YFL009W, strain cdc4, active compounds read low) of 0.971. The normalized growth (S. cerevisiae deletion strains, locus YFL029C, strain CAK1, active compounds read low) was 0.967, the normalized growth (S. cerevisiae deletion strains, locus YFR003C, strain YPI1, active compounds read low) was 0.975 and the normalized growth (S. cerevisiae deletion strains, locus YFR019W, strain FAB1, active compounds read low) was 0.986. It also gave a normalized growth (S. cerevisiae deletion strains, locus YFR028C, strain CDC14, active compounds read low) of 0.963, a normalized growth (S. cerevisiae deletion strains, locus YGR040W, strain KSS1, active compounds read low) of 0.959 and a normalized growth (S. cerevisiae deletion strains, locus YGR052W, strain FMP48, active compounds read low) of 1. It also gave a normalized growth (S. cerevisiae deletion strains, locus YGR092W, strain DBF2, active compounds read low) of 0.946, a normalized growth [2] of 0.922 and a normalized growth (S. cerevisiae deletion strains, locus YHR079C, strain IRE1, active compounds read low) of 0.975. It also gave a normalized growth (S. cerevisiae deletion strains, locus YHR082C, strain KSP1, active compounds read low) of 0.987, a normalized growth (S. cerevisiae deletion strains, locus YHR205W, strain SCH9, active compounds read low) of 0.878 and a normalized growth (S. cerevisiae deletion strains, locus YIL147C, strain SLN1, active compounds read low) of 0.973. For the same compound, the normalized growth (S. cerevisiae deletion strains, locus YJL095W, strain BCK1, active compounds read low) was 0.961, the normalized growth (S. cerevisiae deletion strains, locus YJL128C, strain PBS2, active compounds read low) was 0.946 and the normalized growth (S. cerevisiae deletion strains, locus YJL157C, strain FAR1, active compounds read low) was 0.981. For the same compound, the normalized growth (S. cerevisiae deletion strains, locus YJR016C, strain ILV3, active compounds read low) was 0.972, the normalized growth (S. cerevisiae deletion strains, locus YJR066W, strain TOR1 (second series), active compounds read low) was 0.946 and the normalized growth (S. cerevisiae deletion strains, locus YJR066W, strain TOR1, active compounds read low) was 0.981. It also gave a normalized growth (S. cerevisiae deletion strains, locus YKL048C, strain ELM1, active compounds read low) of 0.975, a normalized growth (S. cerevisiae deletion strains, locus YKL067W, strain YNK1, active compounds read low) of 0.97 and a normalized growth (S. cerevisiae deletion strains, locus YKL101W, strain HSL1, active compounds read low) of 0.964. The normalized growth (S. cerevisiae deletion strains, locus YKL193C, strain SDS22, active compounds read low) was 0.969, the normalized growth (S. cerevisiae deletion strains, locus YKL203C, strain TOR2, active compounds read low) was 1.02 and the normalized growth (S. cerevisiae deletion strains, locus YLR113W, strain HOG1, active compounds read low) was 0.897. It also gave a normalized growth (S. cerevisiae deletion strains, locus YLR133W, strain CKI1, active compounds read low) of 0.974, a normalized growth (S. cerevisiae deletion strains, locus YLR403W, strain SFP1, active compounds read low) of 0.931 and a normalized growth (S. cerevisiae deletion strains, locus YML070W, strain DAK1, active compounds read low) of 0.944. For the same compound, the normalized growth (S. cerevisiae deletion strains, locus YMR001C, strain CDC5, active compounds read low) was 0.977, the normalized growth (S. cerevisiae deletion strains, locus YMR205C, strain PFK2 (second series), active compounds read low) was 0.968 and the normalized growth (S. cerevisiae deletion strains, locus YMR277W, strain FCP1, active compounds read low) was 0.977. For the same compound, the normalized growth (S. cerevisiae deletion strains, locus YNL006W, strain LST8, active compounds read low) was 0.991, the normalized growth (S. cerevisiae deletion strains, locus YNL020C, strain ARK1, active compounds read low) was 0.986 and the normalized growth (S. cerevisiae deletion strains, locus YNL161W, strain CBK1, active compounds read low) was 0.98. It also gave a normalized growth (S. cerevisiae deletion strains, locus YNL183C, strain NPR1, active compounds read low) of 0.966, a normalized growth (S. cerevisiae deletion strains, locus YNL207W, strain RIO2, active compounds read low) of 0.97 and a normalized growth (S. cerevisiae deletion strains, locus YNL222W, strain SSU72, active compounds read low) of 0.976. For the same compound, the normalized growth (S. cerevisiae deletion strains, locus YNL307C, strain MCK1 (second series), active compounds read low) was 0.973, the normalized growth (S. cerevisiae deletion strains, locus YOL078W, strain AVO1, active compounds read low) was 0.974 and the normalized growth (S. cerevisiae deletion strains, locus YOL136C, strain PFK27, active compounds read low) was 0.958. The normalized growth (S. cerevisiae deletion strains, locus YOR061W, strain CKA2, active compounds read low) was 0.964, the normalized growth (S. cerevisiae deletion strains, locus YOR119C, strain RIO1, active compounds read low) was 1.02 and the normalized growth (S. cerevisiae deletion strains, locus YOR231W, strain MKK1, active compounds read low) was 0.978. For the same compound, the normalized growth (S. cerevisiae deletion strains, locus YOR329C, strain SCD5, active compounds read low) was 0.974, the normalized growth (S. cerevisiae deletion strains, locus YPL031C, strain PHO85, active compounds read low) was 0.966 and the normalized growth (S. cerevisiae deletion strains, locus YPL153C, strain RAD53, active compounds read low) was 0.971. The normalized growth (S. cerevisiae deletion strains, locus YPL204W, strain HRR25, active compounds read low) was 0.985, the normalized growth (S. cerevisiae deletion strains, locus YPL209C, strain IPL1, active compounds read low) was 0.974 and the normalized growth (S. cerevisiae deletion strains, locus YPL256C, strain CLN2, active compounds read low) was 0.932. For the same compound, the normalized growth (S. cerevisiae deletion strains, locus YPR025C, strain CCL1, active compounds read low) was 0.983, the normalized growth (S. cerevisiae deletion strains, locus YPR106W, strain ISR1, active compounds read low) was 0.973 and the normalized growth (S. cerevisiae deletion strains, locus YPR111W, strain DBF20, active compounds read low) was 0.959. It also gave a normalized growth (S. cerevisiae deletion strains, strain NNK1, active compounds read low) of 0.965 and a normalized growth (S. cerevisiae deletion strains, strain TSCII, active compounds read low) of 0.959.

With `O=c1[nH]c(-c2cc(Br)cs2)nc2ccc(Cl)cc12` the normalized growth (S. cerevisiae deletion strains, locus YAL013W, strain DEP1, active compounds read low) was 1.01, the normalized growth [3] was 1.01 and the normalized growth [1] was 1. It also gave a normalized growth [4] of 0.938, a normalized growth [5] of 1.01 and a normalized growth [2] of 1.03. The normalized growth [6] was 1.04, the normalized growth [7] was 1.01 and the normalized growth [8] was 1.06. It also gave a normalized growth [9] of 1.1, a normalized growth [10] of 1 and a normalized growth [11] of 1.06. The normalized growth [12] was 1.07, the normalized growth [13] was 1.04 and the normalized growth [14] was 1.13 [resistant] (active). The normalized growth [15] was 0.954, the normalized growth [16] was 1.06 and the normalized growth [17] was 1.04. The normalized growth [18] was 1.04, the normalized growth [19] was 1.01 and the normalized growth [20] was 1.04. The normalized growth [21] was 0.896, the normalized growth [22] was 0.999 and the normalized growth [23] was 1.07. For the same compound, the normalized growth [24] was 1.02.

Work on `O=c1[nH]cnc2ccc(Br)cc12` yielded a normalized growth [3] of 1.01, a normalized growth [1] of 0.98 and a normalized growth (S. cerevisiae deletion strains, locus YDL134C, strain PPH21, active compounds read low) of 1.01. For the same compound, the normalized growth [4] was 0.918, the normalized growth [5] was 0.998 and the normalized growth (S. cerevisiae deletion strains, locus YGR078C, strain PAC10, active compounds read low) was 1. The normalized growth [2] was 0.994, the normalized growth [6] was 1.01 and the normalized growth (S. cerevisiae deletion strains, locus YJL187C, strain SWE1, active compounds read low) was 1.01. The normalized growth [7] was 1.02, the normalized growth [8] was 1.01 and the normalized growth (S. cerevisiae deletion strains, locus YKL190W, strain CNB1, active compounds read low) was 1.01. It also gave a normalized growth [9] of 1.02, a normalized growth [10] of 1.01 and a normalized growth [11] of 1.01. The normalized growth [12] was 1.01, the normalized growth [13] was 0.98 and the normalized growth [14] was 1.01. It also gave a normalized growth [15] of 0.949, a normalized growth [16] of 1.02 and a normalized growth [17] of 1. It also gave a normalized growth [18] of 1.04, a normalized growth [19] of 1.01 and a normalized growth [20] of 1.01. It also gave a normalized growth [21] of 0.921, a normalized growth [22] of 1.01 and a normalized growth [23] of 0.97. For the same compound, the normalized growth [24] was 1.
